We go through eleven compounds from PubChem BioAssay (EPA / NIEHS).

The test system of assay [1] is Thyroperoxidase (TPO), gene 54314. Nature of the assay: CCTE_Simmons_AUR_rTPO: CCTE's Amplex UltraRed Assay for Thyroperoxidase (TPO) Inhibition, Simmons Lab (AID 2283662).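 On AC50: potency for loss of signal meaning inhibition of peroxidase activity.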 The essentials:
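Rat thyroid microsomes (5 ug protein) with 25 uM Amplex UltraRed and 300 uM H2O2 in 200 mM phosphate buffer, 30 min at 37C in dark; fluorescence 544/590 nm. Eight concentrations, 5 nM–87.5 uM final, 0.5% DMSO, triplicate biological replicates.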

Read-out in assay [2]: xenobiotic metabolism (CYP2C9), CYP2C9 (gene 1559)
Nature of the assay: CLD_CYP2C9_6hr: CellzDirect (CLD) Gene Expression Assay for xenobiotic metabolism (CYP2C9) at 6 hours (AID 2283664). The gist of the method: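 Readout is qNPA chemiluminescence of CYP2C9 mRNA, taken 6 h after dosing of cultured human liver primary cells at several concentrations. Activity is the increase over 0.2% DMSO baseline. Morphology-based cytotoxicity flagged yes/no.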

Assay [3] can be described thus: CCTE_Simmons_CellTiterGLO_HEK293T: Viability Assessment in CCTE's Assays for Thyroperoxidase (TPO) Inhibition, Simmons Lab (AID 2283665).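 On AC50: cells exposed to compound for 24 h before readout; actives reduce ATP signal below DMSO vehicle meaning cytotoxicity.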 The gist of the method:
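ATP depletion measured in HEK293T cells after 24 h dosing (8 concentrations, 5 nM–87.5 uM final; DMSO 0.5%) using CellTiter-Glo luminescence; curves fit for loss of signal against DMSO baseline.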
For orientation: In ATP-based viability assays light output follows the ATP content of the culture.

Read-out in assay [4]: alkyl and aryl transferase (GSTA2), GSTA2 (gene 2939)
Nature of the assay: CLD_GSTA2_6hr: CellzDirect (CLD) Gene Expression Assay for alkyl and aryl transferase (GSTA2) at 6 hours (AID 2283666). The essentials: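 GSTA2 transcript induction at 6 h, quantified by nuclease protection (qNPA) with chemiluminescent detection, in human liver primary hepatocytes exposed to several compound concentrations with 0.2% DMSO as baseline; phase-contrast morphology annotated apparent cytotoxicity.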

Assay [5] is described as follows: Tanguay_ZF_120hpf_TR_legacy: (Legacy) Oregon State University Tanguay Lab 120 Hour Post-fertilization zebrafish Assay for Touch Response (AID 2283667). The gist of the method: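 Readout is presence or absence of touch response in 120 hpf zebrafish larvae, assessed by brightfield observation after continuous static exposure at 28C. Final vehicle was 0.64% (vol/vol) DMSO.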

Read-out in assay [6]: sulfotransferase (SULT2A), SULT2A1 (gene 6822)
Nature of the assay: CLD_SULT2A_6hr: CellzDirect (CLD) Gene Expression Assay for sulfotransferase (SULT2A) at 6 hours (AID 2283669).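 Further: hits raise transcript level above the DMSO vehicle baseline.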 The essentials: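 Measured 6 h after dosing, SULT2A1 mRNA in human hepatocyte lysates was quantified by S1 nuclease protection with chemiluminescent detection. Increases fitted against 0.2% DMSO vehicle baseline; phase-contrast cytotoxicity recorded yes/no.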

Assay [7] in a line: CLD_ACTIN_24hr: CellzDirect (CLD) Gene Expression Assay for Baseline Control (Actin) at 24 hours (AID 2283670). The gist of the method:
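This 24 h qNPA (S1 nuclease protection, chemiluminescence) actin transcript readout in cultured human liver primary cells serves as baseline control. Signal is fitted upward relative to 0.2% DMSO; chemicals tested at multiple concentrations across two donor preparations.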

A short description of assay [8]: CCTE_Padilla_ZF_144hpf_TERATOSCORE: (Legacy) CCTE's 144 Hour Post-fertilization zebrafish Assay Teratoscore, Padilla Lab (AID 2283679; active means hit-call score of the fitted dose curve at least 0.9, where 1 is the maximum; inactive means score below 0.9;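 on AC50: zebrafish embryos with chorions exposed by immersion from 6-8 hpf to 5 dpf with daily renewal; teratogenicity score from eye scoring of death hatching and malformations at 144 hpf; higher score means more developmental defects relative to DMSO baseline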). The gist of the method:
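Larvae scored by eye at 144 hpf for death, hatching and malformations after a day in clean Hanks'. Before that, daily-renewed exposure at 80 uM (0.4% DMSO, 26C) from roughly 6-8 hpf through 5 dpf, 4 embryos per chemical.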

Read-out in assay [9]: xenobiotic metabolism (CYP1A2), CYP1A2 (gene 1544)
Nature of the assay: CLD_CYP1A2_24hr: CellzDirect (CLD) Gene Expression Assay for xenobiotic metabolism (CYP1A2) at 24 hours (AID 2283683). The essentials:
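CYP1A2 mRNA induction measured by quantitative nuclease protection (chemiluminescent) in human primary hepatocytes 24 h after multi-concentration chemical dosing with daily fresh solutions. DMSO (0.2%) baseline; positive-direction fitting; morphology-based cytotoxicity noted.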

Read-out in assay [10]: Cytochrome P450 2B6 (Homo sapiens) (UniProt P20813)
The experiment in a line: CLD_CYP2B6_24hr: CellzDirect (CLD) Gene Expression Assay for xenobiotic metabolism (CYP2B6) at 24 hours (AID 2283686). The gist of the method:
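qNPA chemiluminescent measurement of mRNA at 24 hours in human primary hepatocyte cultures from two donor preparations, with daily fresh dosing and 0.2% DMSO vehicle as baseline. Morphology-based cytotoxicity flagged yes/no.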

Read-out in assay [11]: Cytochrome P450 2C9 (Homo sapiens) (UniProt P11712)
The experiment in a line: CLD_CYP2C9_24hr: CellzDirect (CLD) Gene Expression Assay for xenobiotic metabolism (CYP2C9) at 24 hours (AID 2283688). The essentials:
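Induction of CYP2C9 mRNA was quantified by quantitative nuclease protection assay (chemiluminescence), gain of signal versus 0.2% DMSO vehicle, 24 h after dosing. Human primary hepatocytes (two donors) received fresh chemical daily at multiple concentrations; morphology-based cytotoxicity flagged yes/no.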

Read-out in assay [12]: Cytochrome P450 2C19 (Homo sapiens) (UniProt P33261)
Nature of the assay: CLD_CYP2C19_6hr: CellzDirect (CLD) Gene Expression Assay for xenobiotic metabolism (CYP2C19) at 6 hours (AID 2283678). The essentials: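 CYP2C19 transcript induction was quantified by quantitative nuclease protection assay with chemiluminescent read-out, 6 h after dosing. Cells were primary human hepatocytes from two donor preparations, given fresh dosing solutions daily in 0.2% DMSO vehicle. Activity was relative to DMSO.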

Read-out in assay [13]: ABC Transporter (ABCB11), ABCB11 (gene 8647)
Nature of the assay: CLD_ABCB11_24hr: CellzDirect (CLD) Gene Expression Assay for ABC Transporter (ABCB11) at 24 hours (AID 2283674; active means hit-call score of the fitted dose curve at least 0.9, where 1 is the maximum; inactive means score below 0.9). The essentials:
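ABCB11 transcript was quantified by qNPA chemiluminescence in cultured human liver hepatocytes 24 hours after dosing. Fresh dosing solutions were applied on consecutive days, against a 0.2% DMSO vehicle. Cytotoxicity was noted by phase-contrast morphology.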

Read-out in assay [14]: Cytochrome P450 2B6 (Homo sapiens) (UniProt P20813)
The experiment in a line: CLD_CYP2B6_6hr: CellzDirect (CLD) Gene Expression Assay for xenobiotic metabolism (CYP2B6) at 6 hours (AID 2283677).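 Further: actives raise CYP2B6 transcript above DMSO baseline so AC50 marks an inducer.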 The gist of the method:
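CYP2B6 transcript levels, read by chemiluminescent qNPA, were fitted for increase versus DMSO baseline; cultured human liver hepatocytes from two donor preparations were harvested 6 h after exposure to test chemicals at multiple concentrations.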

Read-out in assay [15]: Broad substrate specificity ATP-binding cassette transporter ABCG2 (Homo sapiens) (UniProt Q9UNQ0)
The experiment in a line: CLD_ABCG2_24hr: CellzDirect (CLD) Gene Expression Assay for ABC Transporter (ABCG2) at 24 hours (AID 2283685). The essentials:
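ABCG2 mRNA induction, read as gain of chemiluminescent signal over 0.2% DMSO, was measured by quantitative nuclease protection at 24 h. Cultured human liver hepatocytes were given fresh dosing solutions of test chemicals at several concentrations each day.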

Read-out in assay [16]: xenobiotic metabolism (CYP1A1), CYP1A1 (gene 1543)
Nature of the assay: CLD_CYP1A1_24hr: CellzDirect (CLD) Gene Expression Assay for xenobiotic metabolism (CYP1A1) at 24 hours (AID 2283673).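 Further: CYP1A1 mRNA level by quantitative nuclease protection with chemiluminescence.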 The essentials:
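Transcript levels were read at 24 h by qNPA chemiluminescence in human liver primary cells. Cells got daily fresh dosing at multiple concentrations (vehicle 0.2% DMSO). Induction fitted upward against DMSO; phase-contrast cytotoxicity annotated.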

Read-out in assay [17]: xenobiotic metabolism (CYP1A2), CYP1A2 (gene 1544)
The experiment in a line: CLD_CYP1A2_6hr: CellzDirect (CLD) Gene Expression Assay for xenobiotic metabolism (CYP1A2) at 6 hours (AID 2283663). The gist of the method:
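mRNA levels quantified by quantitative nuclease protection assay with chemiluminescence, 6 h after dosing human primary hepatocyte cultures (two donors) across several concentrations, vehicle 0.2% DMSO. Induction fitted upward versus DMSO; phase-contrast cytotoxicity annotated.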

Several values for one entry are separate records, joined by “and”; a condition that tells them apart may be missing. Identical values can stand only once. Records with an inconclusive call do not appear. Activity calls are given as the source filed them. How the source made its calls, unless noted: active means hit-call score of the fitted dose curve at least 0.9, where 1 is the maximum; inconclusive means response in the unintended direction; inactive means score below 0.9.

Chain of Cytochrome P450 2C19 (Homo sapiens) (P33261 whole entry, looked up): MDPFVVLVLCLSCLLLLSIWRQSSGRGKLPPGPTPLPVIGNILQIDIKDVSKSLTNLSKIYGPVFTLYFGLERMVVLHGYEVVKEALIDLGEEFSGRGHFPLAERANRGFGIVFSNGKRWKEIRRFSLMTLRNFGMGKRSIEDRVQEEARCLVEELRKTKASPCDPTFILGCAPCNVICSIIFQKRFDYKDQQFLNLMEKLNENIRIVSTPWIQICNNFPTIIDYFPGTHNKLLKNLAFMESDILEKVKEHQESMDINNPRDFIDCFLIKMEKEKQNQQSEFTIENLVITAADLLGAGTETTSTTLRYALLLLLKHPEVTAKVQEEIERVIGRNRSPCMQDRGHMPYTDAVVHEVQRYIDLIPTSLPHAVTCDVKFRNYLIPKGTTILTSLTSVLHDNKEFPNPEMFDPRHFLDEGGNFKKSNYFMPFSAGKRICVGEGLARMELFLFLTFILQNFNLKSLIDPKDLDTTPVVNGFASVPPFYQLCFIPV
Chain of Broad substrate specificity ATP-binding cassette transporter ABCG2 (Homo sapiens) (Q9UNQ0 whole entry, looked up): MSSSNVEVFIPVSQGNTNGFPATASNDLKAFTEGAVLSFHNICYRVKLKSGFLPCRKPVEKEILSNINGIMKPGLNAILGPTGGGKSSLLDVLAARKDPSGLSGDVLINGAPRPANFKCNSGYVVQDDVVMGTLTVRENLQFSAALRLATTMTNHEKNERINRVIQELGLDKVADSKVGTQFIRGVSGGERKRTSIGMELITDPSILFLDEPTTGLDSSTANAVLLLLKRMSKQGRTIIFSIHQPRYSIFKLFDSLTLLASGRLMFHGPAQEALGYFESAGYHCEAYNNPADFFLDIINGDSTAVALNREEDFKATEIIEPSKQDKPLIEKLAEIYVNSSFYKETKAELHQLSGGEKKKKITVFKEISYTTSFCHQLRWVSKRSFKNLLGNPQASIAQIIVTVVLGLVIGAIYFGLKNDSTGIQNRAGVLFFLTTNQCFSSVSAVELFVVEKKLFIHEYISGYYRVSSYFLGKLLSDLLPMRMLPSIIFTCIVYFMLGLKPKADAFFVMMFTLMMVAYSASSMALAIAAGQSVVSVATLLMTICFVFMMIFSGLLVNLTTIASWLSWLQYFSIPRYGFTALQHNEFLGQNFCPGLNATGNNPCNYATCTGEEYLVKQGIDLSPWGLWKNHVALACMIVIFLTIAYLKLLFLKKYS

On to `COC(=O)C=C(C)OP(=O)(OC)OC`, for which the AC50 in [1] was 14 µM (active); in [8] it was 48.1 µM (active). The result in assay [2], in assay [3], in [4], in assay [5], in assay [6] and in [7] was inactive. Moreover, the compound was classed as inactive in assay [9] and in assay [10].

For the compound `CC1=C(C(=O)Nc2ccccc2)SCCO1`, the AC50 is 5.33 µM (active) in assay [1], 6.4 µM (active) in assay [8] and 6 µM (active) in [10]. The result in assay [5], in assay [6] and in assay [11] was inactive.

`CNC(=S)S`: the AC50 is 22 µM (active) and 23 µM (active) in [1]; 7.49 µM (active) in assay [6]. The result in assay [2], in [3], in assay [5], in assay [7] and in assay [12] was inactive.

`O=C(O)c1nc(Cl)ccc1Cl`: the outcome in assay [1], in [2], in assay [4], in assay [5], in assay [13] and in assay [12] was inactive. Besides, the compound was called inactive in assay [8] and in assay [10].

On to `CCOP(=S)(OCC)SCn1c(=O)oc2cc(Cl)ccc21`, for which the concentration at half-maximal activity (AC50) in assay [1] was 2.18 µM (active); in assay [3], 67.4 µM (active); in [14], 1.61 µM (active); in assay [8], 13.5 µM (active); in assay [10], 3.97 µM (active). Further, the call in assay [4], in assay [5], in assay [6], in assay [12] and in [15] was inactive.

For the compound `C#CCOS(=O)OC1CCCCC1Oc1ccc(C(C)(C)C)cc1` (configuration not stated), the outcome in assay [2], in [4], in [5], in assay [6], in [13] and in assay [15] was inactive. In addition, the call in [11] was inactive. Further, the AC50 in [8] is 0.22 µM (active); in [10], 3.2 µM (active).

`COP(N)(=O)SC` (configuration not stated): the AC50 in assay [1] was 30.6 µM (active). The compound was classed as inactive in assay [4], in [6], in assay [16], in assay [12], in assay [8] and in assay [11].

Consider `CCOC(=O)CC(SP(=S)(OC)OC)C(=O)OCC` (configuration not stated), for which the AC50 in assay [1] was 3.4 µM (active); in [5] it was 26.5 µM (active); in [8] it was 27.3 µM (active). The outcome in assay [3], in assay [4], in assay [6], in assay [14], in assay [15] and in assay [10] was inactive. Further, the result in assay [11] was inactive.

With `CCNc1nc(Cl)nc(NCC)n1`, the outcome in assay [17], in [2], in assay [5], in assay [7], in assay [8] and in assay [11] was inactive. The AC50 in assay [10] was 9.74 µM (active).

Turning to `O=C(O)COc1nc(Cl)c(Cl)cc1Cl`, the compound was called inactive in assay [2], in assay [4], in [5], in [6], in assay [12] and in [8]. Further, the call in assay [9], in [15], in assay [10] and in [11] was inactive.

`CCCC1COC(Cn2cncn2)(c2ccc(Cl)cc2Cl)O1` (configuration not stated): the call in assay [1], in assay [6], in assay [7] and in assay [15] was inactive. In addition, the AC50 in assay [3] was 79.7 µM (active); in assay [5], 9.51 µM (active); in assay [8] it was 26.5 µM (active); in assay [10] it was 0.668 µM (active).

Broadly, the AC50 is the midpoint of the concentration-response curve, whichever way the signal moves.
